CYP2C9 act = CYP2C9 (human) activation; activation factor at 5 µM; hit rate 1.4% among 96,000; recombinant CYP2C9, luciferin-H conversion, luminescence; stronger effect = higher value; factor 1 = untreated enzyme, 0 = blocked; P11712;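 active = activation factor of 2 or more for CYP2C9 at a 5 µM dose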
Measles CPE = protection of cells from measles virus. protection (pct of control), % at 4 µM. Measles virus-infected cells, CPE protection, absorbance. hit rate 1.5% among 140,000; in the data active = protection mostly above about 24%, no sharp cut-off; inactive = mostly below about 26%
CYP2C19 inhib = inhibitors of human CYP2C19 | hit rate 21% among 96,000 | P33261 | inhibition, % at 5 µM | CYP2C19 Supersomes, luciferin-H EGE luminescence, 30 min | AID 778;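 active = CYP2C19 inhibition above a set limit at 5 µM in the primary screen, cut at about 50% in these data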
Target sequence (P33261 whole entry, looked up): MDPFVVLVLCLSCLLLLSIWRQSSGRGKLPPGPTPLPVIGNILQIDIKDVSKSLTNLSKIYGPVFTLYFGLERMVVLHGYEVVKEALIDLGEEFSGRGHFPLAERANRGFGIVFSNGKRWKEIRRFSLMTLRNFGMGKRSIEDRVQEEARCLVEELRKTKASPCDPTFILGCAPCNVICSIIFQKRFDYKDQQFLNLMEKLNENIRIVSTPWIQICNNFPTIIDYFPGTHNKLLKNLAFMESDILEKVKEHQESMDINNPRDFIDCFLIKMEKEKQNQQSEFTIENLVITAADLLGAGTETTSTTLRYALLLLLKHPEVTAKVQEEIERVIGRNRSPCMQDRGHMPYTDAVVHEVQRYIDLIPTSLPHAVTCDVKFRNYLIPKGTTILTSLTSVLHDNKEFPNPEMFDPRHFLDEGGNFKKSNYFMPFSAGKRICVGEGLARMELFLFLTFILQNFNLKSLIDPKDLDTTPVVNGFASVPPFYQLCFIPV
CYP2C19 act = activators of human cytochrome P450 2C19; P33261; activation factor at 5 µM; recombinant CYP2C19, luciferin-H EGE luminescence; stronger effect = higher value; 0 = fully inhibited enzyme, 1 = untreated enzyme; 96,000 tested, under 10 active;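 active = activation factor of at least 2 at 5 µM in the primary screen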
CYP2C9 inhib = human CYP2C9 inhibition | P11712 | CYP2C9 Supersomes, luciferin-H conversion, luminescence | inhibition, % at 5 µM | hit rate 20% among 96,000 | AID 777;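 active = blocking of liver enzyme CYP2C9 beyond about 50% at 5 µM, limit read from the data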
Of the large screens only hits and unclear results are named; the others gave an inactive call. Only some compounds are listed: those with a hit (about 22% of all), similar ones and a draw of the others.

O=C(CCNS(=O)(=O)c1ccc(Br)s1)N1CCN(c2ccccc2)CC1	none
Oc1ccc(-c2onc(C(F)(F)F)c2-c2cscn2)c(O)c1	CYP2C9 act 2.3, CYP2C19 inhib 76
CCN(C(=O)CSc1nnc(-c2ccccc2Cl)n1C1CCCC1)C1CCS(=O)(=O)C1 (stereo unspecified)	CYP2C9 inhib 79
CCCOc1ccccc1C1NC(=O)NC(C)=C1C(=O)OCc1ccccc1 (stereo unspecified)	none (no result: CYP2C9 act, CYP2C19 inhib, CYP2C19 act, CYP2C9 inhib)
O=[N+]([O-])c1ccc(Sc2ccccc2)nc1	none (no result: CYP2C9 act, CYP2C19 inhib, CYP2C19 act, CYP2C9 inhib)
CC(=O)c1ccc(NC(=O)CSc2nccn2CCc2ccccc2)cc1	CYP2C19 inhib 53
Oc1ccc(N2CCN(C(c3cccnc3)c3nnnn3Cc3ccccc3)CC2)cc1 (stereo unspecified)	CYP2C19 inhib 52.2, CYP2C9 inhib 57.1
COc1ccc2c(c1)cc1n2CCN=C1NCCO	none
CNC(=O)c1sc(SC)cc1-c1ccc(Cl)cc1	none
Cc1cc(C)c(C)c(OCC(=O)N2CCOCC2)c1	CYP2C19 inhib 67
O=C(NCCc1cccc(Cl)c1)c1cc([N+](=O)[O-])ccc1Cl	none (no result: CYP2C9 act, CYP2C19 inhib, CYP2C19 act, CYP2C9 inhib)
CCOC(=O)CCCNS(=O)(=O)c1c(C)ccc2nsnc12	none (no result: CYP2C9 act, CYP2C19 inhib, CYP2C19 act, CYP2C9 inhib)
O=C(Cc1ccc(Br)cc1)N1CCN(c2ccccc2)CC1	CYP2C19 inhib 99, CYP2C9 inhib 88
CC1(C)Oc2ccc3ccc(=O)oc3c2C(/C=N/O)C1=O (stereo unspecified)	none (no result: CYP2C9 act, CYP2C19 inhib, CYP2C19 act, CYP2C9 inhib)
COc1ccc2occ(NC(C)=O)c2c1	Measles CPE 42
Cc1ccc2nc(CSc3nc(C)ccc3C#N)[nH]c2c1	CYP2C19 inhib 58.1
COc1ccc(C)cc1NC(=O)Cn1cnc2sc(C)c(S(=O)(=O)N3CCOCC3)c2c1=O	none (no result: CYP2C9 act, CYP2C19 inhib, CYP2C19 act, CYP2C9 inhib)
Cc1ccc(S(=O)(=O)NC2CCCC2)cc1C	none
Cc1cc(C(=O)N/N=C/c2ccccc2Br)no1	none
CCOC(=O)C1=C(O)c2ccccc2C(=O)/C1=C\c1ccc(CC)cc1	CYP2C19 inhib 89, CYP2C9 inhib 97
COc1cc(C(=O)N/N=c2/sc3ccccc3n2C)cc(OC)c1OC	none (no result: CYP2C9 act, CYP2C19 inhib, CYP2C19 act, CYP2C9 inhib)
O=C(Nc1ccon1)c1csc2c1CCCC2	none
COc1ccc(OC)c(S(=O)(=O)n2nnc3ccccc32)c1	CYP2C19 inhib 59.4
COc1ccc2occ(C(=O)c3cccs3)c2c1	CYP2C19 inhib 75, CYP2C9 inhib 53
CN1CCN(Cc2cc(=O)oc3cc4c(cc23)CCC4)CC1	CYP2C19 inhib 63, CYP2C9 inhib 64
O=C(Cc1cccs1)N(c1ccc(Cl)cc1)C1C=CS(=O)(=O)C1 (stereo unspecified)	none
O=C(Nc1cccc(-c2nc3cccnc3s2)c1)C1c2ccccc2Oc2ccccc21	none (no result: CYP2C9 act, CYP2C19 inhib, CYP2C19 act, CYP2C9 inhib)
c1cncc(-c2nn3c(Cn4cnc5ccccc54)nnc3s2)c1	none
O=C(c1ccco1)c1nnn(Cc2ccccc2)c1-c1ccccc1	CYP2C9 inhib 54.2
Cc1sc2ncnc(Sc3ccccc3C(=O)Nc3ccccc3Cl)c2c1C	none (no result: CYP2C9 act, CYP2C19 inhib, CYP2C19 act, CYP2C9 inhib)
O=C(NCc1ccccc1F)c1ccc(S(=O)(=O)Nc2cccc(C(F)(F)F)c2)cc1	Measles CPE 31 (no result: CYP2C9 act, CYP2C19 inhib, CYP2C19 act, CYP2C9 inhib)
CC1(C)Cc2c(c(=S)nc(-c3ccccc3)n2CCO)CO1	none
CC(C(=O)NCc1cccs1)n1cccc1 (stereo unspecified)	none
COCCn1c(-c2ccccc2F)n[nH]c1=S	none
CCC1Sc2ccccc2N(CC(=O)NCc2ccccc2OC)C1=O (stereo unspecified)	none
O=C(c1ccco1)N1CCN=C1SCc1ccccc1Cl	CYP2C9 act 2.6
CSc1ccc(/C=C/C(=O)c2ccc(NC(C)=O)cc2)cc1	CYP2C19 inhib 50.6
Cc1ccc(N2C(=O)CC(N(CCc3ccccc3)C(=S)Nc3ccc(N(C)C)cc3)C2=O)cc1 (stereo unspecified)	none
O=C1c2oc3ccc(Br)cc3c(=O)c2C(c2cccnc2)N1Cc1ccco1 (stereo unspecified)	none (no result: Measles CPE)
O=C(c1ccc(F)cc1)N1CCC(O)(c2cccnc2)CC1	CYP2C19 inhib 69
O=C1CCC/C(=N/NC(=O)c2ccc(CN3c4cccc5cccc(c45)S3(=O)=O)cc2)C1	none (no result: CYP2C9 act, CYP2C19 inhib, CYP2C19 act, CYP2C9 inhib)
COc1ccc(/C=C2/N=C3CCCCCN3C2=O)cc1OC	none (no result: CYP2C9 act, CYP2C19 inhib, CYP2C19 act, CYP2C9 inhib)
CC1CCC/C(=N/NC(=O)c2ccccc2-n2cccc2)C1 (stereo unspecified)	none (no result: CYP2C9 act, CYP2C19 inhib, CYP2C19 act, CYP2C9 inhib)
COC(=O)c1cc2sccc2n1CC(=O)N1CCCc2ccccc21	CYP2C19 inhib 83, CYP2C9 inhib 69
CSc1nc2nc(C(F)(F)F)cc(-c3ccccc3)n2n1	CYP2C9 inhib 62
CC(C)=CCSc1nnc(CCNC(=O)OC(C)(C)C)o1	CYP2C19 inhib 66
Cc1ccc(S(=O)(=O)N(C)c2ccc(C(=O)N3CCN(Cc4ccc5c(c4)OCO5)CC3)cc2)cc1	CYP2C19 inhib 55, CYP2C9 inhib 54
Cc1ccc(S(=O)(=O)N2CCC(C(=O)N[C@@H](C)C(=O)NC3CCCCC3)CC2)cc1	none
COc1ccc(OC)c(S(=O)(=O)N2CCC(C(=O)Nc3ccc(C)c(C)c3)CC2)c1	CYP2C9 act 2.5
O=C(Nc1ccc(Nc2ccccc2)cc1)C1CC1	CYP2C19 inhib 59, CYP2C9 inhib 50
O=C(CSCc1c(Cl)cccc1Cl)NCC1CCCO1 (stereo unspecified)	none
COc1ccc(CCNc2oc(COc3ccccc3)nc2C#N)cc1	CYP2C9 inhib 70
CCc1ccc(N2CC(C(=O)Nc3cc(C)ccc3F)CC2=O)cc1 (stereo unspecified)	CYP2C19 inhib 86, CYP2C9 inhib 91
Cc1ccc(C2CC(=O)Nc3cc4c(cc32)OCCO4)s1 (stereo unspecified)	none
O=C(C1CC2CCC1C2)N1CCN(Cc2ccc3c(c2)OCO3)CC1 (stereo unspecified)	CYP2C19 inhib 58
CC(C)NC(=O)c1cc(C(=O)c2cc(Cl)ccc2O)coc1=N	CYP2C19 inhib 69
O=C(Nc1ccc(S(=O)(=O)N2CCCC2)cc1)c1ccc(CN2CCc3ccccc3C2)cc1	none (no result: CYP2C9 act, CYP2C19 inhib, CYP2C19 act, CYP2C9 inhib)
CC(C)C(c1nnnn1Cc1ccccc1)N1CCN(Cc2ccc3c(c2)OCO3)CC1 (stereo unspecified)	CYP2C19 inhib 92, CYP2C9 inhib 68
CCOc1ncccc1C(=O)OCC(=O)NCCc1ccccc1	CYP2C19 inhib 68
COC(=O)c1ccc(-c2nc(-c3cccs3)no2)cc1	CYP2C19 inhib 91
Cc1nn2cnc3sc4c(c3c2nc1=O)CCCC4	none (no result: CYP2C9 act, CYP2C19 inhib, CYP2C19 act, CYP2C9 inhib)
Cc1occc1C(=O)OCC(=O)Nc1ccc(F)cc1	CYP2C19 inhib 85.7
Nc1ccc2nc(SCC(=O)Nc3ccc(N4CCOCC4)c(Cl)c3)sc2c1	none (no result: CYP2C9 act, CYP2C19 inhib, CYP2C19 act, CYP2C9 inhib)
CCc1ccc(-n2cc(-c3ccc([N+](=O)[O-])cc3)[nH]c2=S)cc1	none (no result: CYP2C9 act, CYP2C19 inhib, CYP2C19 act, CYP2C9 inhib)
CCN(c1ccccc1)S(=O)(=O)c1cc(C(=O)Nc2ccc(Br)cc2)ccc1F	none (no result: CYP2C9 act, CYP2C19 inhib, CYP2C19 act, CYP2C9 inhib)
c1ccc(-c2nc3ccccc3nc2N2CCOCC2)cc1	CYP2C19 inhib 52
COc1ccc(Br)cc1/C=N/NC(=O)c1nc(-c2ccccc2)n2c1CCCCC2	CYP2C19 inhib 60
COC(=O)c1sc2ccccc2c1NC(=O)c1cccs1	CYP2C9 inhib 60
Fc1ccc2c(c1)[C@H]1OCC[C@H]1[C@@H](c1ccco1)N2	none (no result: CYP2C9 act, CYP2C19 inhib, CYP2C19 act, CYP2C9 inhib)
Cc1cccc(NC2=CC(=O)OC(C)C2)c1 (stereo unspecified)	none
